What is called fold induction is the ratio of treated to control signal.

Screen size: about 220,000 compounds; about 160 (0.073%) were called active. A selection follows. Entries with a potency or affinity are not part of this list. Unmarked numbers belong to inactive results.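 How the source made its calls: active means fold induction of absorbance versus untreated yeast above a set limit, then at least 30% activation at any dose in follow-up; inconclusive means repeats straddling the limit, or above it without dose testing; inactive means fold induction below the set limit.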

The record followed here is PubChem BioAssay AID1465 (SRMLSC, 2008).

This experiment in a line: enhancers of respiration in Yfh1-depleted yeast, dose response, Friedreich's ataxia, plus single-dose screen (AID 1465). The conditions noted are these: S. cerevisiae Yfh1-off respiration, WST-1 reduction, 72 h; at 50 µM; hits give high values. (Formazan colour is commonly taken as a measure of viable cells.)
On to `Cc1ccc(CN2C(=O)CCC2C(=O)NC(C)C)cc1` (stereo not given), for which the fold induction is 1.04.

In the case of `COc1ccc2c(c1)c(CCN1C(=O)c3ccccc3C1=O)cn2C(=O)c1ccco1`, the fold induction was 1.01. The figure for `CCOc1cc(/C=N\O)cc(Cl)c1OCC` is 0.87. The figure for `CCOc1ccc2nc3ccc4[nH]onc4c3c2c1` is 0.93. Turning to `O=C1C=C(Nc2ccccc2)c2ccccc2C1=O`, the fold induction is 1. On to `CCCCNC1=CC(=O)C(=O)c2ccccc21`, for which the fold induction is 2.68. The result for `O=C(C1CCCO1)N1CCN(C(=S)Nc2ccccc2Cl)CC1` (stereo not given) reads 0.94.

`COCCCn1c(SCc2nnc(-c3ccc(OC)c(OC)c3)o2)nnc1-c1ccncc1`: the fold induction was 1.13. As to `COC(=O)N/N=C/c1cc(OC)c(O)c([N+](=O)[O-])c1`, the fold induction is 1.19. Take `COc1cc(/C=N/NC(=O)c2ccc(C)nc2)cc([N+](=O)[O-])c1O`: the fold induction was 1.21. The result for `COC(=O)C1CCN(C(=O)Cc2c(OC)ccc3cc(Br)ccc23)CC1` reads 0.95. The figure for `CCOC(=O)C1(Cc2cccc(OC)c2)CCN(CC=C(C)C)CC1` is 1.02; for `O=[N+]([O-])c1ccc(Sc2cccc3cccnc23)c2cccnc12` it is 1.02. Consider `O=[N+]([O-])c1cccc(CSc2cccc[n+]2[O-])c1`, for which the fold induction is 1.1. Turning to `CCN(C(=O)CSc1ncccc1C(=O)Oc1cccc([N+](=O)[O-])c1)c1cccc(C)c1`, the fold induction is 0.93.

As for `O=C(NCCNc1ccc([N+](=O)[O-])cc1)c1ccco1`, the fold induction is 1.23.

Regarding `CCN(CC)S(=O)(=O)c1ccc(N/N=C/c2cccnc2)nc1`, the fold induction is 1.09. The result for `Clc1ccc(CSc2ccc(-c3ccccn3)nn2)cc1` reads 0.99; that for `c1cncc(CSc2ccc(-c3cccnc3)nn2)c1`, 1.13. The figure for `Cc1cc(C(=O)N/N=C/c2ccccc2Br)no1` is 0.94; for `COC(=O)c1nc(NC2=NCCCCC2)n[nH]1` it is 1.02.

As for `COC(=O)c1cc(OC)c(OC)cc1NC(=O)c1cccc(OC)c1OC`, the fold induction was 1.09.

For `O=C(C=C1CCN(c2ncc(C(F)(F)F)cc2Cl)CC1)NNC(=O)Nc1ccccc1`, the fold induction was 0.89. The result for `O=C1NN(c2ccc(F)cc2)C(=O)/C1=C\c1cnn(-c2ccccc2)c1` reads 1.14.

For the compound `COc1ccc(NC(=O)c2csc3c2CCCCC3)c(OC)c1`, the fold induction is 1.

For `COc1ccc(CNC(=O)CCS(=O)(=O)Cc2ccc(C)cc2)c(OC)c1`, the fold induction was 0.98. Consider `CCOC(=O)c1cnn(-c2ccccc2)c1NC(=O)c1ccccc1C`, for which the fold induction was 0.92. As for `CCN(CC)c1ccc(/C=N/NC(=O)c2cccc(S(=O)(=O)Nc3ccccc3OC)c2)cc1`, the fold induction is 1.14.

Take `COc1ccccc1NS(=O)(=O)c1cccc(C(=O)N/N=C/c2ccccc2OCC(=O)O)c1`: the fold induction is 0.99. The figure for `O=C(NCc1n[nH]c(=S)n1-c1ccc(Cl)c(Cl)c1)c1cccs1` is 0.98; for `O=C(NNC1=C(C(=O)C(F)(F)F)CCC1)c1ccccc1Cl` it is 1.02. The figure for `O=C(NNC1=C(C(=O)C(F)(F)F)CCC1)c1ccccc1O` is 0.82; for `O=C(NNC1=C(C(=O)C(F)(F)F)CCC1)c1ccncc1` it is 1.05; for `O=C(NNC1=C(C(=O)C(F)(F)F)CCC1)c1ccc(Cl)cc1` it is 1.11. On to `CN(C)c1ccc(NC(=O)C(=O)NCCOc2ccccc2)cc1`, for which the fold induction is 0.95. `CC(C)=CC(=O)OCC(=O)Nc1cc(C)cc(C)c1`: the fold induction is 0.86. On to `Cc1cc(C)nc(SCc2ccc(C(=O)N/N=C/c3ccccn3)cc2)n1`, for which the fold induction is 1.01.

Regarding `CCSc1nc(=O)n(-c2ccccc2)c(C)c1C(C)=O`, the fold induction was 1.05. The result for `CC(C)C(=O)Nc1cccc(NC(=O)c2cccc([N+](=O)[O-])c2)c1` reads 0.95; that for `Cc1cc(C)n(CC(=O)Nc2ccccc2)n1`, 1.01; that for `COc1cc(CNC(C)C)c(Br)cc1OC1CCCC1`, 1.02. The figure for `Cc1sc2nc(SC3CCOC3=O)n(Cc3ccccc3)c(=O)c2c1C` (stereo not given) is 0.94. The figure for `CC(C)OCCCNC(=O)CCC(=O)NNc1nc2ccccc2c2nc(-c3ccccc3)nn12` is 0.97; for `O=C1C(Cl)=C(Nc2ccc(O)cc2)C(=O)c2ccccc21` it is 1.23; for `Cc1ccc(NC2=C(Cl)C(=O)c3ccccc3C2=O)cc1` it is 1.27. Regarding `Cc1sc2ncn(CC(=O)Nc3ccccc3F)c(=O)c2c1-c1ccccc1`, the fold induction is 0.95. `O=C(NCC(c1ccco1)N1CCCCC1)c1ccc2c(c1)S(=O)(=O)c1ccccc1C2=O` (stereo not given): the fold induction is 0.99. The result for `CCCC(=O)c1cc2ccccc2oc1=O` reads 1.11. Regarding `Cc1cc(C)nc(SCC(=O)c2cc3ccccc3oc2=O)n1`, the fold induction is 1.02. The figure for `CCCCC(=O)NC(=S)NNC(=O)CC#N` is 0.83; for `CCCCCC(=O)NC(=S)NNC(=O)CC` it is 0.75.

Turning to `CCCNC(=O)C1(CC2CC(c3ccccc3)=NO2)CCN(C(=O)CCCCCBr)CC1` (stereo not given), the fold induction was 1.03. As for `CCCC(=O)NC(c1cccs1)c1cc(Cl)c2cccnc2c1O` (stereo not given), the fold induction is 1.06. The result for `CCCCC(=O)NC(c1ccco1)c1cc(Cl)c2cccnc2c1O` (stereo not given) reads 0.91. The figure for `O=C(NC(c1ccccc1)c1cc(Cl)c2cccnc2c1O)c1cccnc1` (stereo not given) is 0.87. Take `CCC(=O)NC(c1ccco1)c1cc(Cl)c2cccnc2c1O` (stereo not given): the fold induction was 1.13. With `CCCC(=O)NC(c1ccccc1OC)c1ccc2cccnc2c1O` (stereo not given), the fold induction was 1.03.

For `O=C(NC(c1ccc(Cl)cc1)c1cc(Cl)c2cccnc2c1O)c1cccnc1` (stereo not given), the fold induction is 1.09. On to `CCC(=O)NC(c1ccccc1OC)c1ccc2cccnc2c1O` (stereo not given), for which the fold induction was 0.67. The result for `O=C(O)COc1ccccc1C(Nc1ccccn1)c1cc(Cl)c2cccnc2c1O` (stereo not given) reads 1.19; that for `O=C(Cn1c(COc2ccccc2)nc2ccccc21)Nc1cc(Cl)cc(Cl)c1`, 0.92; that for `CO/N=C/c1ccc(N2CCN(C(=O)c3ccc(F)cc3)CC2)c([N+](=O)[O-])c1`, 0.84. For the compound `CC(=O)Nc1ccc(CN2CCCC(C(=O)c3ccc(C(F)(F)F)cc3)C2)cc1` (stereo not given), the fold induction is 0.88.

In the case of `Cc1cc2ccccc2n2c(SCC(=O)NCC3CCCO3)nnc12` (stereo not given), the fold induction was 0.94.

For `Cc1nc(SC(C)C(=O)Nc2cccc(C(F)(F)F)c2)c2c(C)c(C(=O)O)sc2n1` (stereo not given), the fold induction was 1.09. The figure for `COCCNC(=O)c1cnn2c(C(F)F)cc(-c3ccccc3)nc12` is 1.17; for `COC(=O)c1ccc(N)cc1O` it is 1.05; for `COC(=O)c1ccc(C(=O)OC)c(=O)[nH]1` it is 1.03. The figure for `COc1ccc(N2CCN(C(=O)c3ccc(C(C)(C)C)cc3)CC2)cc1` is 0.96; for `CC(=O)Nc1nc2cc3c(cc2s1)OCO3` it is 0.99; for `COc1ccc(CCNC(=O)COC(=O)Cc2ccc(OC)cc2)cc1` it is 0.8. The figure for `CCOC(=O)c1c(C)oc2c1c(CN1CCN(C(=O)OCC)CC1)c(O)c1ccccc12` is 1.19; for `CCOC(=O)c1c(C)oc2c1c(C=NCCO)c(O)c1ccccc12` it is 1.38.

For the compound `CC(Oc1cccc2c1OC(C)(C)C2)C(=O)O` (stereo not given), the fold induction is 1.05.

Take `CC(C)c1nnc(SCC(=O)N2CCc3ccccc32)n1C`: the fold induction was 0.98. `O=C1c2ccccc2NC(c2ccc(-c3ccc(Br)cc3)o2)N1O` (stereo not given): the fold induction is 0.77. The figure for `O=C1c2ccccc2NC(c2ccc(-c3cccc([N+](=O)[O-])c3)o2)N1O` (stereo not given) is 0.9; for `O=c1oc2ccccc2cc1C1=Nn2c(nnc2-c2cccnc2)SC1` it is 1.06; for `COc1ccc(Cn2c(O)c(C=Nc3ccc(OC)cc3)c3ccccc3c2=O)cc1` it is 1.13. As for `Cc1c(/C=N/NC(=O)c2cccnc2)c2ccccc2n1Cc1ccccc1`, the fold induction is 1.01. For `COc1ccc(Cn2c(O)c(C=Nc3ccccc3)c3ccccc3c2=O)cc1`, the fold induction is 1.05. The result for `O=C(N/N=C/c1c(O)n(-c2ccccc2Cl)c(=O)c2ccccc12)c1cccnc1` reads 1.49. The result for `CC1CCC(NC(=S)NCCN(C)C)CC1` (stereo not given) reads 1; that for `O=C1C2CCCN2C(c2ccc(Br)cc2)N1c1ccc(F)cc1` (stereo not given), 0.86. The figure for `CCOC(=O)/C(C(N)=NCC(C)C)=C(/O)c1ccccc1` is 0.925; for `O=C(CSc1nc(-c2ccc(F)cc2)cc(C(F)(F)F)n1)Nc1ccc2c(c1)OCO2` it is 0.96; for `O=C(OCCOc1ccccc1)c1n[nH]c2ccccc12` it is 0.95. In the case of `COC(=O)[C@H](C)NC(=O)Nc1ccc(OC)cc1OC`, the fold induction is 1.1. Consider `Cc1noc(C)c1CSc1ccc(Br)cc1`, for which the fold induction was 0.89.

As for `COc1ccc(C(=O)NCC(=O)N/N=C/C=C/c2ccccc2)cc1OC`, the fold induction was 0.96. Regarding `CCCCCCN1C=CC(=C/C=C(\C#N)C(=O)OCC)C=C1`, the fold induction is 1.18. Turning to `CCOC(=O)/C(C#N)=C/C=C1\C=Cc2ccccc2N1CC`, the fold induction is 1.

As for `CCCCNC(=S)N1CCN(c2ccc(C(C)=O)cc2)CC1`, the fold induction was 0.96.

As to `COc1cccc(NC(=O)NCCC2=CCCCC2)c1`, the fold induction was 0.86. As to `Cc1ccccc1C(=O)NNC(=O)C(C)N1C(=O)c2ccccc2C1=O` (stereo not given), the fold induction was 1.01.

Consider `NC(=S)n1[nH]c(-c2ccc([N+](=O)[O-])cc2)c(N=Nc2cccc(Cl)c2)c1=O`, for which the fold induction was 1.01. As for `NC(=S)n1[nH]c(-c2ccc([N+](=O)[O-])cc2)c(N=Nc2ccc(Cl)cc2)c1=O`, the fold induction is 1.58.

Turning to `Cc1ccc(-n2c(SCC(=O)Nc3cc(C)on3)nc3c(c2=O)SC(C)C3)cc1` (stereo not given), the fold induction was 1.05. The result for `CC(C)C(c1nnnn1CCc1ccccc1)N1CCOCC1` (stereo not given) reads 1.03; that for `CC(C)(C=O)C1=CC(=O)c2ccccc2C1=O`, 1.3. The figure for `COc1cccc2c1C(=O)C=C(C)C2=O` is 1.23. Regarding `Cc1ccc(N2CCN(C(=O)c3cccc([N+](=O)[O-])c3)CC2)cc1Cl`, the fold induction is 0.82. The figure for `O=C(CSc1ccccc1)Nc1ccc(C(=O)Nc2ccc(O)cc2)cc1` is 1.06; for `O=C(Cn1cnc2cc([N+](=O)[O-])ccc2c1=O)Nc1ccc2c(c1)OCO2` it is 0.88; for `COc1ccc(NC(=S)NNC(=O)COc2ccc(Cl)cc2Cl)cc1` it is 0.84. `Cc1cccc(NC(=S)NNC(=O)COc2ccc(Cl)cc2Cl)c1`: the fold induction was 1.14.

On to `O=C(NCc1ccc(Cl)cc1)C1CCC(CNc2c(N3CCOCC3)c(=O)c2=O)CC1` (stereo not given), for which the fold induction was 1.07. The result for `O=C(N/N=C/c1cc([N+](=O)[O-])ccc1O)c1cc(-c2ccccc2)nc2ccccc12` reads 1.16; that for `COc1cc([N+](=O)[O-])cc(/C=N/NC(=O)c2cc(C)nc3ccccc23)c1O`, 1.4; that for `Cc1ccccc1-c1nc(CN2CCSCC2)c(C)o1`, 1.04.
